Screen size: about 5,500 compounds; about 2,000 (36%) were called active. About 18% were inconclusive and are not listed. No stated cut-off is given here; in the data, active means normalized growth mostly below about 0.91 (no sharp cut-off); inconclusive means no clear call, values can overlap the other calls; inactive means mostly above about 0.92. This is one part of the list.
Experiment: chemical genetic growth profiling, strain panel (AID 1159580);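 further: tested at 20 µM; growth read once vehicle control cultures reached saturation at 30 °C; 1 = growth at the plate median or of vehicle wells; lower values mean less growth of the strain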
Conditions: growth OD

Measured: normalized growth

COc1cc(NS(=O)(=O)c2ccc(N)cc2)nc(OC)n1
inactive: S. cerevisiae deletion strains, locus YJR066W, strain TOR1, active compounds read low 0.933 | S. cerevisiae deletion strains, locus YKL009W, strain mrt4, active compounds read low 0.985 | S. cerevisiae deletion strains, locus YKL068W, active compounds read low 0.984 | S. cerevisiae deletion strains, locus YKL085W, strain MDH1 (second series), active compounds read low 0.991 | S. cerevisiae deletion strains, locus YKL085W, strain MDH1, active compounds read low 0.991 | S. cerevisiae deletion strains, locus YKL160W, strain elf1, active compounds read low 0.969 | S. cerevisiae deletion strains, locus YKL190W, strain CNB1, active compounds read low 0.999 | S. cerevisiae deletion strains, locus YKR001C, strain vps1, active compounds read low 1 | S. cerevisiae deletion strains, locus YKR026C, strain gcn3, active compounds read low 0.973 | S. cerevisiae deletion strains, locus YKR091W, strain srl3, active compounds read low 0.982 | S. cerevisiae deletion strains, locus YLL001W, strain dnm1, active compounds read low 0.982 | S. cerevisiae deletion strains, locus YLL026W, active compounds read low 0.992 | S. cerevisiae deletion strains, locus YLL041C, strain sdh2, active compounds read low 0.992 | S. cerevisiae deletion strains, locus YLR027C, strain aat2, active compounds read low 0.988 | S. cerevisiae deletion strains, locus YLR039C, strain RIC1, active compounds read low 0.997 | S. cerevisiae deletion strains, locus YLR058C, strain SHM2, active compounds read low 0.982 | S. cerevisiae deletion strains, locus YLR102C, strain apc9, active compounds read low 0.985 | S. cerevisiae deletion strains, locus YLR113W, strain HOG1, active compounds read low 0.961 | S. cerevisiae deletion strains, locus YLR221C, strain rsa3, active compounds read low 0.986 | S. cerevisiae deletion strains, locus YLR258W, strain gsy2, active compounds read low 0.979 | S. cerevisiae deletion strains, locus YLR262C, strain YPT6 (second series), active compounds read low 0.952 | S. cerevisiae deletion strains, locus YLR262C, strain YPT6, active compounds read low 0.97 | S. cerevisiae deletion strains, locus YLR268W, strain sec22, active compounds read low 0.98 | S. cerevisiae deletion strains, locus YLR320W, strain mms22, active compounds read low 0.972 | S. cerevisiae deletion strains, locus YLR330W, strain CHS5, active compounds read low 0.984 | S. cerevisiae deletion strains, locus YLR342W, strain FKS1 (second series), active compounds read low 0.95 | S. cerevisiae deletion strains, locus YLR342W, strain FKS1, active compounds read low 0.986 | S. cerevisiae deletion strains, locus YLR357W, strain rsc2, active compounds read low 0.921 | S. cerevisiae deletion strains, locus YLR370C, strain arc18, active compounds read low 0.977 | S. cerevisiae deletion strains, locus YLR371W, strain rom2, active compounds read low 0.982 | S. cerevisiae deletion strains, locus YLR384C, strain iki3, active compounds read low 0.97 | S. cerevisiae deletion strains, locus YLR418C, strain cdc73, active compounds read low 0.969 | S. cerevisiae deletion strains, locus YML016C, strain PPZ1, active compounds read low 0.983 | S. cerevisiae deletion strains, locus YML032C, strain rad52, active compounds read low 0.983 | S. cerevisiae deletion strains, locus YML120C, strain ndi1, active compounds read low 0.972 | S. cerevisiae deletion strains, locus YML124C, strain tub3, active compounds read low 0.988 | S. cerevisiae deletion strains, locus YMR058W, strain fet3, active compounds read low 0.996 | S. cerevisiae deletion strains, locus YMR078C, strain ctf18, active compounds read low 0.984 | S. cerevisiae deletion strains, locus YMR125W, strain sto1, active compounds read low 0.978 | S. cerevisiae deletion strains, locus YMR129W, active compounds read low 0.983 | S. cerevisiae deletion strains, locus YMR205C, strain PFK2, active compounds read low 0.971 | S. cerevisiae deletion strains, locus YMR223W, strain ubp8, active compounds read low 0.987 | S. cerevisiae deletion strains, locus YMR231W, strain pep5, active compounds read low 0.982 | S. cerevisiae deletion strains, locus YMR307W, strain GAS1, active compounds read low 0.933 | S. cerevisiae deletion strains, locus YNL067W, strain RPL9B, active compounds read low 1.01 | S. cerevisiae deletion strains, locus YNL071W, strain lat1, active compounds read low 0.975 | S. cerevisiae deletion strains, locus YNL153C, strain GIM3, active compounds read low 1.04 | S. cerevisiae deletion strains, locus YNL183C, strain NPR1, active compounds read low 0.943 | S. cerevisiae deletion strains, locus YNL209W, strain ssb2, active compounds read low 0.97 | S. cerevisiae deletion strains, locus YNL233W, strain BNI4, active compounds read low 1 | S. cerevisiae deletion strains, locus YNL248C, strain rpa49, active compounds read low 0.969 | S. cerevisiae deletion strains, locus YNL250W, strain rad50, active compounds read low 0.988 | S. cerevisiae deletion strains, locus YNL271C, strain bni1, active compounds read low 0.978 | S. cerevisiae deletion strains, locus YNL298W, strain CLA4, active compounds read low 0.962 | S. cerevisiae deletion strains, locus YNL307C, strain MCK1, active compounds read low 0.981 | S. cerevisiae deletion strains, locus YNL322C, strain KRE1 (second series), active compounds read low 0.976 | S. cerevisiae deletion strains, locus YNL322C, strain KRE1, active compounds read low 0.996 | S. cerevisiae deletion strains, locus YNR049C, strain mso1, active compounds read low 0.979 | S. cerevisiae deletion strains, locus YNR052C, strain pop2, active compounds read low 0.986 | S. cerevisiae deletion strains, locus YOL006C, strain TOP1, active compounds read low 1.05 | S. cerevisiae deletion strains, locus YOL012C, strain htz1 0.758 | S. cerevisiae deletion strains, locus YOL147C, strain pex11, active compounds read low 0.978 | S. cerevisiae deletion strains, locus YOR001W, strain rrp6, active compounds read low 0.988 | S. cerevisiae deletion strains, locus YOR061W, strain CKA2, active compounds read low 0.977 | S. cerevisiae deletion strains, locus YOR069W, strain VPS5, active compounds read low 0.985 | S. cerevisiae deletion strains, locus YOR070C, strain gyp1, active compounds read low 0.981 | S. cerevisiae deletion strains, locus YOR080W, strain dia2, active compounds read low 0.966 | S. cerevisiae deletion strains, locus YOR083W, strain WHI5, active compounds read low 0.981 | S. cerevisiae deletion strains, locus YOR106W, strain vam3, active compounds read low 0.977 | S. cerevisiae deletion strains, locus YOR136W, strain idh2, active compounds read low 0.991 | S. cerevisiae deletion strains, locus YOR144C, strain elg1, active compounds read low 0.992 | S. cerevisiae deletion strains, locus YOR184W, strain ser1, active compounds read low 0.991 | S. cerevisiae deletion strains, locus YOR231W, strain MKK1, active compounds read low 0.968 | S. cerevisiae deletion strains, locus YOR265W, strain rbl2, active compounds read low 0.992 | S. cerevisiae deletion strains, locus YOR270C, strain vph1, active compounds read low 0.965 | S. cerevisiae deletion strains, locus YOR290C, strain snf2, active compounds read low 0.991 | S. cerevisiae deletion strains, locus YOR316C, strain cot1, active compounds read low 0.988 | S. cerevisiae deletion strains, locus YPL051W, strain arl3, active compounds read low 0.973 | S. cerevisiae deletion strains, locus YPL055C, strain LGE1, active compounds read low 1.03 | S. cerevisiae deletion strains, locus YPL078C, strain atp4, active compounds read low 0.965 | S. cerevisiae deletion strains, locus YPL106C, strain sse1, active compounds read low 0.976 | S. cerevisiae deletion strains, locus YPL240C, strain hsp82, active compounds read low 0.98 | S. cerevisiae deletion strains, locus YPL241C, strain CIN2, active compounds read low 0.994 | S. cerevisiae deletion strains, locus YPL256C, strain CLN2, active compounds read low 0.966 | S. cerevisiae deletion strains, locus YPR119W, strain clb2, active compounds read low 0.989 | S. cerevisiae deletion strains, locus YPR141C, strain kar3, active compounds read low 0.982 | S. cerevisiae deletion strains, locus YPR163C, strain tif3, active compounds read low 0.973 | S. cerevisiae deletion strains, locus YPR167C, strain met16, active compounds read low 0.986 | S. cerevisiae deletion strains, strain wtn01, active compounds read low 0.981 | S. cerevisiae strains, strain wild type, active compounds read low 0.991

Reference: PubChem BioAssay AID1159580 (chemical genetic matrix, 2015)
